A selection: hits, their analogues and other compounds. The true share with any hit is near 2.4%.
D2 ag-1: Beta-Arrestin HTS for Positive Allosteric Modulators of the Human D2 Dopamine Receptor: Agonists; activation, % (no concentration beside the values); DiscoveRx PathHunter D2 beta-arrestin, luminescence, 90 min; 100% = 57 uM dopamine signal; actives 0.084% (n = 360,000); in the data active = activation above about 40%; inconclusive = between about 15% and that limit
Target sequence (P14416 whole entry, looked up): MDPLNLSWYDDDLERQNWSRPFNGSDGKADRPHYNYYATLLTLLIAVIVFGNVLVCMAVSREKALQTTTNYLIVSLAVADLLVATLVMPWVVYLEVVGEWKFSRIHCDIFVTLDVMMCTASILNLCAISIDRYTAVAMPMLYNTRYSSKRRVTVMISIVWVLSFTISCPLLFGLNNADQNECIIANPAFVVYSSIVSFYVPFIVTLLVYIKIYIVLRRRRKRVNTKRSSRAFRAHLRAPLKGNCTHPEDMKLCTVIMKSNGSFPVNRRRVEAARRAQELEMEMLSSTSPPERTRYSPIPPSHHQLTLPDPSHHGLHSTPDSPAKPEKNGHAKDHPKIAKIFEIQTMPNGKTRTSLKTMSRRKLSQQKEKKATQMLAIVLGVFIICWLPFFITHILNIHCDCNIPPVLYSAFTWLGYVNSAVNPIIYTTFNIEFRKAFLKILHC
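Agonist mode: compounds alone added to overnight-plated D2 PathHunter cells for 90 min at 37 C, with 57 uM final dopamine (EC100) defining full response. Beta-arrestin recruitment detected by chemiluminescent reagent, read after 1 h at ambient temperature.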
D2 PAM-1: HTS Assay for Positive Allosteric Modulators of the Human D2 Dopamine Receptor: Primary Screen for Potentiators | HEK293 T-REx D2, calcium flux, EC20 dopamine potentiation | D(2) dopamine receptor (Homo sapiens), P14416 | actives 0.34% (n = 340,000) | potentiation, % at 10 µM;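 active = potentiation over 3 SD above the plate norm, cut at about 30% in these data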
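Potentiation of an EC20 dopamine calcium response measured kinetically over 180 s, after a preceding 180 s compound-only read flagging agonists. Cells: inducible Hek293 Trex D2 line, 4000/well, cultured overnight at 30 C before dye loading.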
D2 PAM-2: Beta-Arrestin HTS for Positive Allosteric Modulators of the Human D2 Dopamine Receptor: Potentiators; D(2) dopamine receptor (Homo sapiens), P14416; DiscoveRx D2 beta-arrestin cells, luminescence, 90 min; 100% = 57 uM dopamine signal; potentiation, % (no concentration beside the values); actives 0.23% (n = 360,000); AID 624464, 2012; in the data active = potentiation above about 50%; inconclusive = mostly about 30% to 49%
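PathHunter D2 cells, attached overnight at 37 deg C, received compound in DMSO plus dopamine at EC20 (50 nM final) for 90 min at 37 deg C. Beta-arrestin recruitment was read as luminescence after 1 h with detection reagent at ambient temperature.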
D2 antagonist: HTS Assay for Allosteric Antagonists of the Human D2 Dopamine Receptor: Primary Screen for Antagonists. D(2) dopamine receptor (Homo sapiens), P14416. HEK293 TREx D2 cells, calcium flux, dopamine EC80. inhibition, % at 10 µM. actives 2% (n = 340,000); in the data active = inhibition above about 30%; inactive = below that, where a call was filed
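Cells plated overnight at 30 C with tetracycline; no-wash calcium dye, 30–90 min RT; 10 s baseline; compound pinned; 180 s read; EC80 dopamine added; another 180 s read.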
D2 ag-2: HTS Assay for Allosteric Agonists of the Human D2 Dopamine Receptor: Primary Screen for Agonists | HEK293 T-REx D2 cells, calcium flux agonist mode | activation, % at 2 µM | actives 0.53% (n = 340,000) | AID 485358, 2010;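 active = activation over 3 SD above normal in the single-dose calcium agonist read, cut at about 30% in these data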
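Agonism scored from kinetic calcium signal (1 read/sec, 180 s) following compound pin transfer, after a 10 s baseline. Cells: HEK293 Trex line expressing inducible D2 receptor coupled to calcium, dye-loaded after overnight culture at 30 C.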
D3 arrestin ag: qHTS of D3 Dopamine Receptor Agonist: D3 Dopamine Receptor B-arrestin Agonist Confirmatory Assay; shares compounds with D2 ag-2; DiscoveRx D3 beta-arrestin cells, luminescence, 90 min; Potency, µM (top dose mostly 76.9 µM), most hits filed as activators; actives 4% (n = 2,300); also: nearly all actives have a fitted effect of over 70% in size
D2 ag-3: qHTS of D3 Dopamine Receptor Agonist: D2 Dopamine Receptor B-arrestin Agonist Counterscreen. Potency, µM (doses to about 76.9 µM), actives largely listed as activators. actives 5.9% (n = 2,300). DiscoveRx PathHunter D2 beta-arrestin, luminescence, 90 min; response scale: percent relative to full dopamine signal. shares compounds with D2 ag-2; also: nearly all actives have a fitted effect of over 70% in size
Large screens that a line does not name were inactive (follow-up assays come after a bar, where shown); ! = not confirmed by another sample. Unless noted, calls follow the shape of the dose curve; as a rule, active = well fitted activation curve with a large enough effect; inconclusive = small, poorly fitted or top-dose-only effect; inactive = flat fitted curve, though single readings scatter.

COc1ccccc1N1CCN(CCCCN2C(=O)c3ccccc3C2=O)CC1	none (no result: D2 PAM-1, D2 antagonist, D2 ag-2)
Cn1cc(CNCc2ccc(-n3cccn3)cc2)c(-c2ccccc2F)n1	D2 ag-1 inconclusive, D2 antagonist 44.2, D2 ag-2 45.5 | D3 arrestin ag inactive | D2 ag-3 inconclusive
CCS(=O)(=O)N1CCN(C(C)CCc2ccccc2)CC1 (stereo not given)	D2 ag-2 61 | D3 arrestin ag inconclusive | D2 ag-3 inconclusive
Cc1nn(S(=O)(=O)c2ccc(F)cc2)c(C)c1S(=O)(=O)N1CCCCCC1	none (no result: D2 ag-1, D2 PAM-2, D2 antagonist, D2 ag-2)
Cc1ccc(NC2=NCC(=O)N2Cc2cccs2)cc1C	none (no result: D2 PAM-1, D2 antagonist, D2 ag-2) | D3 arrestin ag inactive | D2 ag-3 inactive
O=C(Cn1cc([N+](=O)[O-])cn1)N1CCc2ccccc21	none
Cc1cccc(N2CCN(C(=O)CCNS(=O)(=O)c3ccc4c(c3)oc(=O)n4C)CC2)c1C	D2 ag-2 44.5 | D3 arrestin ag inactive | D2 ag-3 inactive
CCCC(=O)Nc1cc(-c2nc3cccnc3s2)ccc1C	none (no result: D2 ag-1, D2 PAM-2, D2 antagonist)
CC(C)Oc1cccc(C(=O)Nc2ccc(-c3nc4cc(Cl)cc(Cl)c4o3)cc2)c1	none (no result: D2 ag-1, D2 PAM-2, D2 antagonist)
Cc1ccc(N=C(NO)c2nonc2N)c(C)c1	none
CC(=O)Nc1ccccc1-c1nc2ccccc2n(C(C)C(=O)Nc2ccccc2C(F)(F)F)c1=O (stereo not given)	none (no result: D2 ag-1, D2 PAM-2, D2 antagonist)
CCCCOc1ccc(C(=O)N(Cc2ccc(C(C)C)cc2)C2CCS(=O)(=O)C2)cc1 (stereo not given)	none (no result: D2 ag-1, D2 PAM-2, D2 antagonist, D2 ag-2)
Cc1cc(=O)oc2cc(NC(=O)c3ccc(OC(F)F)cc3)ccc12	none
Cc1cccc(OCCCC(=O)NNC(=O)CCN2CCN(c3ccccc3)CC2)c1	D2 ag-2 59 | D3 arrestin ag inconclusive | D2 ag-3 inactive
COc1ccc(NC(=O)C2CCCN(CCCc3ccccc3)C2)cc1OCC(C)C (stereo not given)	D2 antagonist 80, D2 ag-2 75 | D3 arrestin ag inactive | D2 ag-3 inconclusive
COc1ccc(NC(=O)c2c(NC(=O)C(F)(F)F)sc3c2CCCCC3)cc1	none (no result: D2 ag-1, D2 PAM-2, D2 antagonist)
COc1ccc(OCc2cc(C(=O)NC3CCc4ccccc43)no2)c(Cl)c1 (stereo not given)	D2 ag-2 58 | D3 arrestin ag inactive | D2 ag-3 inactive
COc1ccc(C(=O)NCC(c2ccc3c(c2)OCO3)N2CCOCC2)cc1OC (stereo not given)	none (no result: D2 ag-1, D2 PAM-2, D2 antagonist)
CCOC(=O)C1CCN(C(=O)C2CCN(c3nnc(C)c4c(C)n(-c5ccccc5)nc34)CC2)CC1	none (no result: D2 ag-1, D2 PAM-2, D2 antagonist)
CCN(CC)c1ccc2cc(S(=O)(=O)c3ccc(C)cc3)c(=O)oc2c1	none | D3 arrestin ag inactive | D2 ag-3 inactive
O=C(CCSc1ccc(Cl)cc1)NCc1ccncc1	none
O=C(CCc1ccccc1)NNC(=S)NCc1ccc(Cl)cc1	none
CC(C)Sc1ncnc2c1oc1ccccc12	none | D3 arrestin ag inactive | D2 ag-3 inactive
CN(CC(=O)Nc1ccccc1Br)C(=O)c1ccc2c(=O)n3c(nc2c1)CCC3	none | D3 arrestin ag inactive | D2 ag-3 inactive
Cc1[nH]nc2c1C(c1ccsc1)C1=C(CC(C)(C)CC1=O)N2 (stereo not given)	D2 ag-2 41.7 | D3 arrestin ag inactive | D2 ag-3 inactive
CCc1noc(C)c1C(=O)N1CCN(S(=O)(=O)c2ccc(Cl)cc2)CC1	none
Cc1cccc(C(=O)NNC(=S)NC(=O)c2cccs2)c1	none | D3 arrestin ag inactive | D2 ag-3 inactive
O=C1O/C(=C/c2ccccc2)c2ccccc21	none
Cc1ccc(CN=c2c([N+](=O)[O-])nn(-c3cccc(Cl)c3)n2O)cc1	D2 ag-1 inconclusive, D2 PAM-2 inconclusive
O=C(NCCN1CCN(c2cccc(Cl)c2)CC1)c1ccc(CSc2nc3ccncc3[nH]2)cc1	D2 antagonist 86, D2 ag-2 46 | D3 arrestin ag 22µM | D2 ag-3 inconclusive
CC(C)NCC(O)COc1ccc(CCOCC2CC2)cc1 (stereo not given)	none
Cn1ccc2ccc(C3=CC(=O)C[C@H](c4ccc(F)cc4)C3)cc21	none | D3 arrestin ag inactive | D2 ag-3 inactive
O=C(C1CCCN1S(=O)(=O)c1cccc2cccnc12)N1CCN(c2ccccc2)CC1 (stereo not given)	none | D3 arrestin ag inactive | D2 ag-3 inactive
COc1ccccc1N1CCN(C(=O)CSc2n[nH]c(-c3ccccc3Cl)n2)CC1	none (no result: D2 ag-1, D2 PAM-2, D2 antagonist)
CCCN1C(=O)C(O)(CC(=O)c2ccc(OC)c(OC)c2)c2ccccc21 (stereo not given)	none (no result: D2 ag-1, D2 PAM-2, D2 antagonist)
CCOC(=O)C1CCCN(C(=S)NC2CCCCC2)C1 (stereo not given)	none (no result: D2 PAM-1, D2 antagonist, D2 ag-2)
CC(=O)N1CCc2[nH]c3ccccc3c2C1	none
COc1cccc(-c2ncc3ccccc3c2CO)c1	none | D3 arrestin ag inactive | D2 ag-3 inactive
Cc1ccc(OCC(=O)N(Cc2ccco2)Cc2ccco2)cc1C	none (no result: D2 ag-1, D2 PAM-1, D2 PAM-2, D2 antagonist)
COc1cc(Cl)c(C)cc1NC(=O)CSc1cc(-c2ccccc2)nc(C)n1	none (no result: D2 ag-1, D2 PAM-2, D2 antagonist)
CN(Cc1ccccc1)C(=O)c1cccc(NC(=O)c2ccco2)c1	none
COc1cccc(CNC(=O)c2ccc3c(c2)nc2n3CCOC2)c1OC	none (no result: D2 ag-1, D2 PAM-2, D2 antagonist)
CCOC(=O)c1c(C)[nH]c(C)c1C(=O)Cn1nnc(-c2ccccc2C)n1	none | D3 arrestin ag inactive | D2 ag-3 inactive
CCOC(=O)C1(Cc2cccc(F)c2)CCN(CCCn2cccn2)CC1	D2 ag-2 42.5 | D3 arrestin ag inactive | D2 ag-3 inactive
CC(CCc1ccc(O)cc1)N1CCC(Oc2ccc(C(=O)N3CCCC3)cc2)CC1 (stereo not given)	D2 antagonist 39.1, D2 ag-2 59.8 | D3 arrestin ag inconclusive | D2 ag-3 inactive
COc1cccc(NC(=O)CN(C)C(=O)c2csc3c2CCCC3)c1	none (no result: D2 PAM-1, D2 antagonist, D2 ag-2) | D3 arrestin ag inactive | D2 ag-3 inactive
CC(C)NC[C@@H](O)c1ccc(O)c(O)c1	none | D3 arrestin ag inconclusive | D2 ag-3 inactive
